Test results reported in the supplement of paper PMC4683952.
Structures can show the parent of a compound that is named as a salt. The campaign covered roughly 1,200 compounds. About 50 (4%) showed activity. The sample holds actives, similar compounds and a random draw of the others, so the mix is not that of the screen. Values without a mark were called inactive. No stated cut-off is given here; in the data, all actives reach 1.3 or more but so do some inactives.

The compounds below were run on Lgr5 (MarsCy1-Lgr5-EGFP, U2OS) (assay: cell-surface Lgr5 expression (SCi1 fluorescence, background-subtracted) relative to WT DMSO (fold of DMSO control); higher = more Lgr5 at the plasma membrane, active = hit call of the paper). Details: U2OS MarsCy1-Lgr5-EGFP stable; treatment time: overnight; 16 µM; library: Johns Hopkins Clinical Compound Library.

Compound	cell-surface Lgr5 expression
CCOc1ccc(NC(C)=O)cc1 [Phenacetin (acetophenetidin)]	1.24
CCOc1ccc(NC(=O)CC(C)O)cc1 (stereo not drawn) [Bucetin]	1.29
CCCCOc1ccc(CC(=O)NO)cc1 [Bufexamac]	1.82 (active)
Cc1c(C)c2c(c(C)c1O)CCC(C)(COc1ccc(CC3SC(=O)NC3=O)cc1)O2 (stereo not drawn) [Troglitazone]	1.09
Oc1cccc(O)c1O [Pyrogallol]	1.15
CC1(C)O[C@@H]2C[C@H]3[C@@H]4CCC5=CC(=O)CC[C@]5(C)[C@@]4(F)[C@@H](O)C[C@]3(C)[C@]2(C(=O)CCl)O1 [Halcinonide]	1.71 (active)
CC(=O)OCC(=O)[C@@]1(O)CC[C@H]2[C@@H]3CCC4=CC(=O)C=C[C@]4(C)[C@@]3(Cl)[C@@H](Cl)C[C@@]21C [Dichlorisone acetate]	1.55 (active)
CC(=O)OCC(=O)[C@@]1(O)CC[C@H]2[C@@H]3CCC4=CC(=O)CC[C@]4(C)[C@@]3(F)[C@@H](O)C[C@@]21C	1.35 (active)
Nc1ccn([C@@H]2CS[C@H](CO)O2)c(=O)n1 [Lamivudine]	0.724
COc1cc2c(cc1OC)C(=O)C(CC1CCN(Cc3ccccc3)CC1)C2 (stereo not drawn) [Donepezil hydrochloride]	0.531
C[N+](C)(C)CCO.O=C([O-])CC(O)(CC(=O)O)C(=O)O [Choline dihydrogen citrate]	0.803
CCOC(=O)[C@H](CCc1ccccc1)N[C@@H](C)C(=O)N1Cc2ccccc2C[C@H]1C(=O)O [Quinapril]	1.13
O=C([O-])[O-].[Li+].[Li+] [Lithium carbonate]	0.278
N=C(N)NC(=N)NCCc1ccccc1 [Phenformin hydrochloride]	0.756
O=S(=O)([O-])[O-].[Fe+2] [Ferrous sulfate]	0.888
CCN(CC)CCOc1ccc2c(c1)C(=O)c1cc(OCCN(CC)CC)ccc1-2 [Tilorone dihydrochloride]	1.62 (active)
CCCCOc1cc(C(=O)OCCN(CC)CC)ccc1N [Benoxinate]	0.987
CCCOc1ccc(C(=O)OCCN(CC)CC)cc1N [Proparacaine]	1.22
Cl.Cl.NCCN [Ethylenediamine dihydrochloride]	1.05
COC(=O)[C@H](Cc1ccccc1)NC(=O)[C@@H](N)CC(=O)O [Aspartame]	0.834
C[C@H](CCC(=O)O)[C@H]1CC[C@H]2[C@@H]3[C@@H](O)C[C@@H]4C[C@H](O)CC[C@]4(C)[C@H]3CC[C@]12C [Ursodiol (Ursodeoxycholic acid)]	0.801
S=c1[nH]cnc2nc[nH]c12 [6-Mercaptopurine monohydrate]	1.67 (active)
Nc1nc2[nH]cnc2c(=S)[nH]1 [Thioguanine (2-amino,6-mercaptopurine)]	0.849

Compound	cell-surface Lgr5 expression
COc1ccc(CN2CCN(C(c3ccc(F)cc3)c3ccc(F)cc3)CC2)c(OC)c1OC [Lomerizine HCl]	1.15
O=C[O-].[Na+] [Sodium formate]	0.903
C=N[C@@H](C(=O)N[C@@H]1C(=O)N2[C@@H]1SC(C)(C)[C@@H]2C(=O)O)c1ccccc1 [Metampicillin]	0.953
N.N.O=S(=O)(O)O [Ammonium sulfate]	0.987
COc1ccc2cc3[n+](cc2c1OC)CCc1cc2c(cc1-3)OCO2 [Berberine bisulfate]	1.47
COc1ccc2cc3[n+](cc2c1OC)CCc1cc2c(cc1-3)OCO2 [Berberine]	1.64 (active)
O.O.O.O.O.O.[Cl-].[Cl-].[Sr+2] [Strontium chloride hexahydrate]	1.29
COc1cccc2c1C(=O)c1c(O)c3c(c(O)c1C2=O)C[C@@](O)(C(=O)CO)C[C@@H]3O[C@H]1C[C@H](N)[C@H](O)[C@H](C)O1 [Doxorubicin]	0.634
O=C(Nc1ccc(Cl)cc1)Nc1ccc(Cl)c(Cl)c1 [Trilocarban (3,4,4'-Trichlorocarbanilide, 99%)]	0.931
COc1ccccc1OCC(O)CO (stereo not drawn) [Guaifenesen (Guaiacol glyceryl ether)]	1.11
CC(C)NCC(O)COc1cccc2ccccc12 (stereo not drawn) [Propranolol]	1.07
COc1ccccc1OCC(O)CO (stereo not drawn) [Guaifenesin]	1.27
C=CCOc1ccccc1OCC(O)CNC(C)C (stereo not drawn) [Oxprenolol]	1.42 (active)
COC(=O)CCc1ccc(OCC(O)CNC(C)C)cc1 (stereo not drawn) [Esmolol]	1.29
Nc1nc(O)c2ncn(CCC(CO)CO)c2n1 [Penciclovir]	0.791
CC(=O)[O-].CC(=O)[O-].[Mg+2] [Magnesium acetate]	0.917
CN(C(=O)C(Cl)Cl)c1ccc(OC(=O)c2ccco2)cc1 [Diloxanide furoate]	1.05
CC1(C)S[C@@H]2[C@H](NC(=O)C3(N)CCCCC3)C(=O)N2[C@H]1C(=O)O [Cyclacillin]	0.994
CC(=O)N(O)CCCCCNC(=O)CCC(=O)N(O)CCCCCNC(=O)CCC(=O)N(O)CCCCCN [Deferoxamine mesylate]	0.865
CCCN(CCC)S(=O)(=O)c1ccc(C(=O)O)cc1 [Probenecid]	1.01
Nc1ccc(C(=O)O)cc1 [4-Aminobenzoic acid, sodium salt,99%]	0.905
NS(=O)(=O)c1ccc(C(=O)O)cc1 [Carzenide (4-Carboxybenzenesulfonamide, 97%)]	1.3 (active)
Oc1c(I)cc(Cl)c2cccnc12 [Clioquinol]	1.18

Compound	cell-surface Lgr5 expression
CCCCCCN(C)C [N,N-Dimethylhexylamine]	1.05
O=NN(CCCl)C(=O)NC1CCCCC1 [Lomustine]	1.37
CCC(=O)O[C@H]1[C@H](O[C@@H]2[C@@H](C)[C@H](O[C@H]3C[C@@](C)(OC)[C@@H](O)[C@H](C)O3)[C@@H](C)C(=O)O[C@H](CC)[C@@](C)(O)[C@H](O)[C@@H](C)C(=O)[C@H](C)C[C@@]2(C)O)O[C@H](C)C[C@@H]1N(C)C [Erythromycin estolate]	0.567
CCOc1ccc2nc(S(N)(=O)=O)sc2c1 [Ethoxzolamide (6-Ethoxy-2-benzothiazolesulfonamide)]	1.15
CCN1CCCC1CNC(=O)c1cc(S(N)(=O)=O)ccc1OC (racemic) [Sulpiride (+/-)-]	1.07
CCc1cc(Cl)c(OC)c(C(=O)NC[C@@H]2CCCN2CC)c1O [Eticlopride hydrochloride (S)]	1.52 (active)
O=C([O-])C(=O)[O-].O=C([O-])C(=O)[O-].O=C([O-])C(=O)[O-].[Ce+3].[Ce+3] [Cerium oxalate]	1.08
COC(=O)c1ccc(O)c2nc3c(C=O)c(O)cc(O)c3nc12 [Lomofungin]	0.884
COc1ccnc(C[S+]([O-])c2nc3cc(OC(F)F)ccc3[nH]2)c1OC (stereo not drawn) [Pantoprazole]	1.01
OC(CCCN1CCC(O)(c2ccc(Cl)cc2)CC1)c1ccc(F)cc1 (stereo not drawn) [Haloperidol metabolite II]	1.18
CCCCCCCCCCCCCCc1ccc(S(=O)(=O)O)cc1.OCl [Oxychlorosene]	0.635
C[C@@H]1C[C@H]2[C@@H]3CCC4=CC(=O)C=C[C@]4(C)[C@@]3(F)[C@@H](O)C[C@]2(C)[C@H]1C(=O)CO	1.41
C[C@@H]1C[C@H]2[C@@H]3CCC4=CC(=O)C=C[C@]4(C)[C@@]3(F)[C@@H](O)C[C@]2(C)[C@@]1(O)C(=O)COP(=O)(O)O	1.26
C[C@H]1C[C@H]2[C@@H]3CCC4=CC(=O)C=C[C@]4(C)[C@@]3(F)[C@@H](O)C[C@]2(C)[C@@]1(O)C(=O)CO	1.45 (active)
CC(=O)OCC(=O)[C@@]1(O)[C@@H](C)C[C@H]2[C@@H]3CCC4=CC(=O)C=C[C@]4(C)[C@@]3(F)[C@@H](O)C[C@@]21C	1.59 (active)
C[C@H]1C[C@H]2[C@@H]3CCC4=CC(=O)C=C[C@]4(C)[C@@]3(F)[C@@H](O)C[C@]2(C)[C@@]1(O)C(=O)COP(=O)(O)O [Betamethasone sodium phosphate]	1.35 (active)
CC(=O)OCC(=O)[C@@]1(O)[C@@H](C)C[C@H]2[C@@H]3CCC4=CC(=O)C=C[C@]4(C)[C@@]3(F)[C@@H](O)C[C@@]21C [Betamethasone 21-acetate]	1.53 (active)
C[C@H]1C[C@H]2[C@@H]3CCC4=CC(=O)C=C[C@]4(C)[C@@]3(Cl)[C@@H](O)C[C@]2(C)[C@@]1(O)C(=O)CO [Beclomethasone]	1.36 (active)
O=P([O-])([O-])O.[K+].[K+] [Potassium phosphate dibasic]	1.09
O.O.O.O.O.O.[Br-].[Br-].[Sr+2] [Strontium bromide hexahydrate]	0.469
Nc1ccc2cc3ccc(N)cc3nc2c1 [Proflavine hemisulfate salt hydrate, powder]	1.06
CCCCCCCCCCCCCCCCCC(=O)[O-].CCCCCCCCCCCCCCCCCC(=O)[O-].[Zn+2] [Zinc stearate]	0.658
